# Laboratory results published in PubChem BioAssay AID493131 (Broad Institute, 2011).
# The whole screen tested about 340,000 compounds, of which about 3,300 (0.97%) were called active. The full list was thinned out, with actives kept by preference. Values without a mark were called inactive.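 The calls were made as follows: active = mean activation above about 17%, with every replicate also reaching it (limit read from the data, passing the limit was not always enough); inconclusive = only one of the two conditions met; inactive = the rest.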
# Target: Protein FosB (Mus musculus) (UniProt P13346)
# Test: enhancers of mouse delta FosB DNA binding – biochemical, fluorescence polarization, TAMRA-CDK5 oligo, single point, primary screen (AID 493131);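 also: fluorescence polarization rise as delta FosB binds a TAMRA Cdk5 AP-1 oligo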
# Settings: purified delta FosB, at 25 µM, hits give high values
# Chain of Protein FosB (Mus musculus) (P13346 whole entry, looked up): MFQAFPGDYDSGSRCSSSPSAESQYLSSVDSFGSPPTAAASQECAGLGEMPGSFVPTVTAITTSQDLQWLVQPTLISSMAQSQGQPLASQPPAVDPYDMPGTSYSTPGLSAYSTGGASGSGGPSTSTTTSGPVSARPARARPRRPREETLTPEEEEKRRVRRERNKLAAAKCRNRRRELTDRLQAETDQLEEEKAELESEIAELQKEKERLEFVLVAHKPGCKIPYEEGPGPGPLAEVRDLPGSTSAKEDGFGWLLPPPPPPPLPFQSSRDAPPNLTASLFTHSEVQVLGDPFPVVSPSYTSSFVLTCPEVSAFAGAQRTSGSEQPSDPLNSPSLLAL
row,Compound,activation
1,O=C(c1ccccc1)C(O)(CN1CCCCC1)c1ccccc1 (stereo not given),-1.99%
2,CC1([N+](=O)[O-])COP(=O)(Nc2ccc(F)cc2)OC1 (stereo not given),2.39%
3,CCN1CCN(c2nc3c(c(=O)[nH]2)CCC3)CC1,-2.7%
4,COC(=O)C1=C(c2cccc(OCc3ccccc3)c2)C[C@@H]2CC[C@H]1N2C(=O)NNCc1ccccc1,-6.41%
5,OC(Cn1c2ccccc2c2ccccc21)C[n+]1ccccc1 (stereo not given),20.4% (active)
6,C[C@@]1([C@@H](NP(=O)(c2ccccc2)c2ccccc2)c2ccccc2)C[C@H]1CCO,0.415%
7,O=c1[nH]c(CN2CC=C(c3ccccc3)CC2)nc2scc(-c3cccs3)c12,35.5% (active)
8,Cc1ccc(CN2CCCC(C(=O)c3ccc4c(c3)OCO4)C2)cc1C (stereo not given),-3%
9,N#Cc1ccc(Cn2cc(C(=O)c3ccco3)c3ccccc32)cc1,-7.9%
10,C=CCN1C(=O)C2(C(C(=O)OCC)=C(N)Oc3c2c(=O)oc2ccccc32)c2ccccc21 (stereo not given),-8.76%
